Source: PubChem BioAssay (National Center for Advancing Translational Sciences (NCATS))
The sample as a whole holds a higher share of hits than the screen did.
LmPK inhibitor: blocks Leishmania mexicana pyruvate kinase activity | Q27686 | purified LmPK, Kinase-Glo ATP luminescence, 1 h | Potency, µM (top dose mostly 57.5 µM), for the others: at the highest dose activity change, negative = inhibition, most hits filed as inhibitors | 290,000 compounds, 0.37% hits; note: potency is the fitted concentration of half-maximal effect; % is set by controls: 0 for no effect and ±100 for the full control effect
Target sequence (Q27686 whole entry, looked up): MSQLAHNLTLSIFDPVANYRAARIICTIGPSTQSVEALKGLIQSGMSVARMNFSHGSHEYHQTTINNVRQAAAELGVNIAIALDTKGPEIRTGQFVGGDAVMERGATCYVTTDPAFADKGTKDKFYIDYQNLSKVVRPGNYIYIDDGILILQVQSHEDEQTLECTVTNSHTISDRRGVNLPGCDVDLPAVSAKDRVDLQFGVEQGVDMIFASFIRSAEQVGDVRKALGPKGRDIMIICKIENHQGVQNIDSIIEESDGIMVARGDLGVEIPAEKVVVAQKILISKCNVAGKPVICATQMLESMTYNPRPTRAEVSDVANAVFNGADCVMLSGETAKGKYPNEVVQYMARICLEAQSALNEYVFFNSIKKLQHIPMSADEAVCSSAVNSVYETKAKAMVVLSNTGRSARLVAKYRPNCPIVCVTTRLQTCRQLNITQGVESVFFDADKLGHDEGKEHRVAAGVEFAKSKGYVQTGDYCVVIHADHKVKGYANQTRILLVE
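Purified LmPK (0.1 nM) with 0.5 mM PEP and 0.1 mM ADP in imidazole buffer pH 7.2 with MgCl2/KCl, 1 h at room temperature. ATP formed was read by luciferase luminescence and normalized to no-enzyme and uninhibited controls.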
Cycloheximide cs: affects cycloheximide protein synthesis inhibition readout, counter-screen; 300,000 compounds, 12% hits; cell reporter, cycloheximide protein synthesis inhibition counterscreen; max response, %; in the data active = max response mostly above about 13%, no sharp cut-off; inactive = mostly below about 14%; note: read at 38.3 µM for the half of the compounds with a filed dose; 0% is about no effect
RE007 growth inh: less growth of the S. pombe RE007 Vpr strain. S. pombe RE007 Vpr strain, BacTiter-Glo ATP luminescence, 24 h. Potency, µM (titrated, usually from 92.2 µM), for inactives: top-dose activity change, negative = less growth, most hits filed as inhibitors. 360,000 compounds, 0.21% hits; active = well fitted falling curve with a large enough effect; note: potency is the fitted concentration of half-maximal effect; % is set by controls: 0 for no effect and ±100 for the full control effect; nearly all actives have a fitted effect of over 50% in size
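Fission yeast RE007 carrying one integrated HIV-1 vpr copy, seeded at OD 0.01 in PMG+AL medium with 23 nL pinned compound. Grown 24 h at 30 degrees; viability read by BacTiter-Glo luminescence after 5 min.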
TbPYK inhibitor: inhibitors of Trypanosoma brucei pyruvate kinase. Potency, µM (titrated, usually from 76.8 µM), inactives show at the highest dose activity, negative = inhibition, hits mostly inhibitors. Q57TT1. TbPYK enzyme, Kinase-Glo Plus ATP luminescence, 45 min. 410,000 compounds, 0.12% hits; note: potency is the fitted concentration of half-maximal effect; % is set by controls: 0 for no effect and ±100 for the full control effect; nearly all actives have a fitted effect of over 50% in size
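In this concentration-response screen, enzyme-free wells defined baseline while DMSO plates tracked drift. Each reaction combined TbPYK, substrate, compound and 130 uM ADP for 45 min at room temperature. Kinase-Glo Plus luminescence gave the signal.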
Shiga inhibitor: Shiga toxin inhibition; Vero cells, Shiga toxin protein synthesis inhibition reporter; inhibition, % at 38.7 µM; 290,000 compounds, 9.2% hits; in the data active = inhibition mostly above about 28%, no sharp cut-off; inactive = mostly below about 43%; note: 0% is about no effect
FBPA Giardia inh: Giardia lamblia aldolase inhibition | 290,000 compounds, 0.71% hits | purified Giardia FBPA | Potency, µM (series often up to 59.6 µM), inactives show at the top dose activity, negative = inhibition, most hits filed as inhibitors | A8B2U2 | AID 2451; note: potency is the fitted concentration of half-maximal effect; % is set by controls: 0 for no effect and ±100 for the full control effect; nearly all actives have a fitted effect of over 55% in size
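Giardia FBPA (40 nM reagent) was preincubated 10 min at RT with compound (up to 57.5 uM final), then substrate plus GAPDH/TPI/NAD/arsenate coupling system with diaphorase/resazurin was added; resorufin fluorescence (525/598 nm) was read after 20 min.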
The depositor's hits bear a star. Unless noted, calls come from the whole dose curve; as a rule, active = well fitted curve in the direction sought with a large enough effect; inconclusive = small, poorly fitted or top-dose-only effect, or another doubt; inactive = no such curve, though single readings can be large; an effect the other way counts as inactive or inconclusive.

Results for Cc1ccc(NC(=O)c2ccoc2C)cc1C ?
LmPK inhibitor: 14µM*; Cycloheximide cs: 40*; RE007 growth inh: -21%; TbPYK inhibitor: -24%; Shiga inhibitor: 107*; FBPA Giardia inh: -7%

Results for CN(C)/C=N/c1ncc(C(=O)OC(C)(C)C)s1 ?
LmPK inhibitor: -3%; Cycloheximide cs: 30*; RE007 growth inh: -1%; TbPYK inhibitor: -1%; Shiga inhibitor: 69*; FBPA Giardia inh: -2%

What do the screens show for `CCC1CCC/C1=N\NC(=O)c1ccoc1C` (configuration not stated)?
LmPK inhibitor: -11%; Cycloheximide cs: 38*; RE007 growth inh: -4%; TbPYK inhibitor: 3%; Shiga inhibitor: 86*

Results for CN(C)/C=C/C(=O)c1ccc(-n2cccc2)cc1 ?
LmPK inhibitor: -5%; Cycloheximide cs: 30*; RE007 growth inh: inconclusive; TbPYK inhibitor: -8%; Shiga inhibitor: 75*; FBPA Giardia inh: -2%

How did CSc1ccccc1NC(=O)C1CC(c2ccccc2O)=NO1 (configuration not stated) do in these assays?
LmPK inhibitor: -9%; Cycloheximide cs: 41*; RE007 growth inh: 15%; TbPYK inhibitor: 2%; Shiga inhibitor: 93*; FBPA Giardia inh: -13%

What do the screens show for `O=C(NCCc1ccc(F)cc1)C(=O)NCC(c1ccc2c(c1)OCO2)N1CCOCC1` (configuration not stated)?
TbPYK inhibitor: -6%

How did COc1c(C(=O)Nc2nccs2)ccc2ccccc12 do in these assays?
LmPK inhibitor: -5%; Cycloheximide cs: 38*; RE007 growth inh: inconclusive; TbPYK inhibitor: -6%; Shiga inhibitor: 93*; FBPA Giardia inh: -7%

Results for O=C(Nc1cc(-c2nc3cc(Cl)ccc3o2)ccc1Cl)c1cc2ccccc2o1 ?
TbPYK inhibitor: 5%

How did CCOc1ccc(C(=O)NC(Cc2ccccc2)C(=O)OC)cc1 (configuration not stated) do in these assays?
LmPK inhibitor: -11%; Cycloheximide cs: 41*; RE007 growth inh: 3%; TbPYK inhibitor: -1%; Shiga inhibitor: 73*; FBPA Giardia inh: 8%

What do the screens show for `CCOC(=O)c1c(C)[nH]c(C)c1S(=O)(=O)N1CCCC(C(=O)Nc2ccc(OC)c(OC)c2)C1` (configuration not stated)?
TbPYK inhibitor: -9%

What do the screens show for `C/C(=N\Nc1ccccn1)c1ccc(C#N)cc1`?
LmPK inhibitor: 2%; Cycloheximide cs: 25*; RE007 growth inh: -5%; TbPYK inhibitor: -1%; Shiga inhibitor: 43*; FBPA Giardia inh: -7%

How did COc1cccc(CC(=O)Nc2cccc3ccccc23)c1 do in these assays?
LmPK inhibitor: 0%; Cycloheximide cs: -3; RE007 growth inh: 1%; TbPYK inhibitor: -3%; Shiga inhibitor: -8; FBPA Giardia inh: -8%

Results for Cc1[nH]c2ccccc2c1/C=N/NC(=O)c1ccccc1 ?
LmPK inhibitor: -10%; Cycloheximide cs: 42*; TbPYK inhibitor: 0%; Shiga inhibitor: 51*; FBPA Giardia inh: 2%

How did CCCCNc1nc2cccnc2s1 do in these assays?
LmPK inhibitor: -1%; Cycloheximide cs: 22*; RE007 growth inh: -20%; TbPYK inhibitor: 10%; Shiga inhibitor: 62*; FBPA Giardia inh: 1%

Results for O=C(Oc1ccc2ccccc2c1Br)N1CCCCCC1 ?
LmPK inhibitor: -12%; Cycloheximide cs: 36*; RE007 growth inh: -23%; TbPYK inhibitor: -20%; Shiga inhibitor: 117*; FBPA Giardia inh: 6%

How did O=[N+]([O-])c1ccc2nc(-c3ccc(OC(F)F)cc3)cn2c1 do in these assays?
LmPK inhibitor: -4%; Cycloheximide cs: 45*; RE007 growth inh: -1%; TbPYK inhibitor: -5%; Shiga inhibitor: 73*; FBPA Giardia inh: inconclusive

Results for CC(=O)N(C)c1ccc(NC(=S)Nc2cccc3ccccc23)cc1 ?
LmPK inhibitor: -1%; Cycloheximide cs: 44*; RE007 growth inh: -5%; TbPYK inhibitor: 0%; Shiga inhibitor: 83*; FBPA Giardia inh: inconclusive

What do the screens show for `Cc1ccc(-c2nnc(Nc3cccc(C(F)(F)F)c3)c3ccccc23)cc1S(=O)(=O)N1CCOCC1`?
TbPYK inhibitor: -17%

How did N#Cc1ccc(NC(=O)CCc2nc3ccccc3s2)cc1 do in these assays?
LmPK inhibitor: 0%; Cycloheximide cs: 8; RE007 growth inh: -3%; TbPYK inhibitor: 3%; Shiga inhibitor: 10; FBPA Giardia inh: 5%

How did Cc1ccc(C)c(NC(=S)N2CCCCCC2)c1 do in these assays?
LmPK inhibitor: 5%; Cycloheximide cs: 6; RE007 growth inh: -3%; TbPYK inhibitor: -6%; Shiga inhibitor: -8; FBPA Giardia inh: -6%

What do the screens show for `O=C(NCc1ccc(F)cc1)C(=O)Nc1ccc2nc3n(c(=O)c2c1)CCCCC3`?
TbPYK inhibitor: -3%

How did Cc1ccc(-n2nnc(-c3cc4ccccc4nc3Cl)n2)cc1 do in these assays?
LmPK inhibitor: 2%; Cycloheximide cs: 6; RE007 growth inh: 13%; TbPYK inhibitor: -8%; Shiga inhibitor: 26; FBPA Giardia inh: 5%

Results for COc1ccc2nc(/C=N/NC(=O)[C@H](C)NC(=O)OC(C)(C)C)ccc2c1 ?
LmPK inhibitor: 0%; Cycloheximide cs: 16*; Shiga inhibitor: active; FBPA Giardia inh: -15%

How did COc1ccc(NC(=O)CC2C(=O)N(c3ccc(C)cc3)C(=O)N2Cc2ccc(C)cc2)cc1 (configuration not stated) do in these assays?
TbPYK inhibitor: -1%

What do the screens show for `CCOC(=O)c1c(NC(=O)CSc2nnnn2C)sc(C)c1-c1ccc(C)cc1`?
LmPK inhibitor: 4%; Cycloheximide cs: 16*; RE007 growth inh: 0%; TbPYK inhibitor: 1%; Shiga inhibitor: -16; FBPA Giardia inh: -7%

Results for COc1ccccc1CNc1nc(-c2ccc3c(c2)OCO3)nc2ccccc12 ?
FBPA Giardia inh: -6%

Results for CC(=O)/C(N=Nc1ccc(C(=O)O)cc1)=C(\C)O ?
LmPK inhibitor: inconclusive; Cycloheximide cs: -2; RE007 growth inh: 6%; TbPYK inhibitor: -13%; Shiga inhibitor: 4; FBPA Giardia inh: 0%

How did COc1ccc(-n2ccnc2SCC(=O)Nc2cccc(OC)c2)cc1 do in these assays?
TbPYK inhibitor: 3%
